# PubChem BioAssay
# Active and inactive are the calls of the source. Unless noted, no rule for the calls is given here.
# What was measured:
# [1] = test system: Wnt5a (protein binding on small-molecule microarray); test: small molecules binding Wnt5a protein – biophysical, small-molecule microarray, 635/667 nm fluorescence, primary screen (AID 1142); conditions: 635 nm fluorescence, higher = more signal;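 also: fluorescence read at 667 nm with signal to noise per printed feature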
# [2] = ATP-based viability of Huh7 replicon cells – cell-based, CellTiter-Glo luminescence, basal, 48 h, cytotoxicity control for HCV replication inhibitor project, primary screen (AID 1143); conditions: higher = more signal, called active from +8 up or from −8 down;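 also: Huh7 hepatoma cells carrying a hepatitis C replication reporter with no stimulus; test concentration not given here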
# [3] = Pseudomonas biofilm growth suppression – PAO1 strain, BacTiter-Glo luminescence, LB-PBS, primary screen (AID 1144); conditions: P. aeruginosa PAO1 biofilm, 12 h, higher = more signal
# [4] = basal CRE-LacZ reporter activity in PC12 – cell-based, unstimulated, primary screen (AID 1145); conditions: no forskolin, luminescence, 4.5 h, higher = more signal, called active from +8 up or from −8 down
# [5] = forskolin-driven CRE-LacZ activity in PC12 – cell-based, CRE-LacZ reporter, forskolin-stimulated, primary screen (AID 1146); conditions: luminescence, 4.5 h, higher = more signal, called active from +8 up or from −8 down;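 also: PC12 cells with 6xCRE LacZ reporter stimulated by forskolin 10 µM; beta-galactosidase reporter signal reflecting CREB driven transcription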
# [6] = molecular target: Streptavidin (Streptomyces avidinii) (UniProt P22629); test: compounds binding control protein streptavidin – biophysical, small-molecule microarray, 635/667 nm fluorescence, artefact control for SMM compound annotation, primary screen (AID 1147); conditions: higher = more signal;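 also: signal reflects streptavidin binding to arrayed compounds as a control protein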
# [7] = probe aInhba binding on compound microarray – biochemical, small-molecule microarray, 635/667 nm fluorescence, primary screen (AID 1148); conditions: higher = more signal;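 also: score merges 667nm spot fluorescence with signal-to-noise for antibody binding to printed compounds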
# Torsin-1A (Homo sapiens) [8] = molecular target: Torsin-1A (Homo sapiens) (UniProt O14656); test: TOR1A wild-type binding on microarray – cell lysate, small-molecule microarray, lysate, 635/667 nm, primary screen (AID 1149); conditions: COS7 hTOR1A-WT lysate, 635 nm fluorescence, higher = more signal
# Torsin-1A (Homo sapiens) [9] = molecular target: Torsin-1A (Homo sapiens) (UniProt O14656); test: torsin A mutant lysate binding on microarrays – cell lysate, small-molecule microarray, COS7 lysate, 635/667 nm fluorescence, primary screen (AID 1150); conditions: COS7 hTOR1A mutant lysate, 635 nm fluorescence, higher = more signal;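 also: score pools 667 nm emission and signal to noise measuring lysate protein binding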
# [10] = test system: Sonic hedgehog protein (Shh); test: Sonic hedgehog microarray binding compounds – biochemical, small-molecule microarray, 635/667 nm fluorescence, primary screen (AID 1151); conditions: 635 nm fluorescence, higher = more signal;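 also: Shh protein binding to compounds spotted on small-molecule microarray slides; score combines spot fluorescence intensity with signal-to-noise across triplicate slides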
# Chain of Torsin-1A (Homo sapiens) (O14656 whole entry, looked up): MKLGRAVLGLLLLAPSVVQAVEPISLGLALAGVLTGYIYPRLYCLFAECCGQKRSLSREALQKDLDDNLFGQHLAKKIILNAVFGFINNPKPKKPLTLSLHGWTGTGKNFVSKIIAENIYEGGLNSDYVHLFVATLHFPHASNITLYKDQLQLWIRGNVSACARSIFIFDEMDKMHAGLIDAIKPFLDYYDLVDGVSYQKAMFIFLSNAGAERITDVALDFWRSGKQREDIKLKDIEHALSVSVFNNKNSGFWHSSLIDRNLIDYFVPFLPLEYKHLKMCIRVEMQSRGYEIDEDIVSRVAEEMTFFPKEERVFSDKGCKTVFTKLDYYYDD
# Chain of Streptavidin (Streptomyces avidinii) (P22629 whole entry, looked up): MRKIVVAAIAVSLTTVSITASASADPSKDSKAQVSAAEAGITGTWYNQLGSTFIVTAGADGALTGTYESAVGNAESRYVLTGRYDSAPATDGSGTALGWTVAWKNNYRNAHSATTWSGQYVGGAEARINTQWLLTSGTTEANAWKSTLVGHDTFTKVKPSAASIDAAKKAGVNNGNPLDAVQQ
Compound,composite z-score [1],z-score [2],z-score [3],z-score [4],z-score [5],composite z-score [6],composite z-score [7],composite z-score (Torsin-1A (Homo sapiens) [8]),composite z-score (Torsin-1A (Homo sapiens) [9]),composite z-score [10]
CC(C)(C)OC(=O)CC[C@]12N=C(c3ccc(OCCCO)cc3)O[C@H]1c1ccccc1N(CCS(=O)(=O)c1ccccc1)C2=O,0.628,-2.91 (inactive),-0.556 (inactive),3.64 (inactive),-1.42 (inactive),0.579,0.0785,0.698,0.811,1.2
CN1C(=O)C2C=CC(C(O)C3=C[C@H]4C[C@@H](C3)C4(C)C)N(Nc3ccccc3)C2C1=O (stereo not given in full),0.0737,0.435 (inactive),-0.79 (inactive),0.812 (inactive),0.767 (inactive),0.186,-0.0313,-0.189,0.276,0.447
COCCOC(=O)N1C(=O)[C@@]2(c3cc(C#CCCO)ccc31)[C@H](C(=O)N1CCN(c3ncccn3)CC1)[C@H]1C(=O)O[C@H](c3ccccc3)[C@H](c3ccccc3)N1[C@@H]2c1ccccc1OCCO,0.0536,-2.42 (inactive),-0.173 (inactive),-0.698 (inactive),-0.228 (inactive),1.08,-0.0983,0.259,0.829,0.842
C=CCNC(=O)[C@@H]1[C@H]2C(=O)O[C@H](c3ccccc3)[C@H](c3ccccc3)N2[C@H](c2ccccc2OCCO)[C@@]12C(=O)N(C(=O)OCCOC)c1ccc(C#CCNC(N)=O)cc12,0.0308,-0.952 (inactive),-0.441 (inactive),-0.199 (inactive),0.447 (inactive),0.225,0.115,0.186,0.697,1.53
C=CCN1C(=O)[C@@]2(O[C@@H](CCO)[C@H]([Si](C)(C)c3ccc(OC)cc3)[C@H]2C)c2cc(NC(=O)c3ccc(OC)cc3)ccc21,0.157,-6.5 (inactive),-0.39 (inactive),10.6 (active),-1.6 (inactive),0.15,-0.0221,0.214,0.373,1.64
CCc1oc(CC[C@@H](CO)NC(=O)NCCn2cc(C3(O)CCCCC3)nn2)c(C(=O)OC)c1C(=O)OC,0.209,-0.186 (inactive),0.73 (inactive),1.01 (inactive),1.01 (inactive),-0.0709,0.174,1.31,1.11,2.09
COc1ccc([Si](C)(C)[C@H]2[C@H](CC(=O)N3CCC[C@H]3CO)O[C@@]3(C(=O)N(Cc4cccc(N5C(=O)c6cccc7cccc5c67)c4)c4ccccc43)[C@@H]2C)cc1,1.08,-3.59 (inactive),0.346 (inactive),1.46 (inactive),1.16 (inactive),0.309,0.392,0.84,0.836,2.21
